# Laboratory results as given in publication PMC7862700, “An all-to-all approach to the identification of sequence-specific readers for epigenetic DNA modifications on cytosine”.
# How the values were obtained:
# Experiment in all cases: DAPPL (digital affinity profiling via proximity ligation, sequencing); 10 mM Tris-HCl pH 7.5, 50 mM NaCl, 1 mM DTT, 4% glycerol, room temperature, 30 min; GST-TFs on glutathione beads, 16-mer random dsDNA library, 0.1% formaldehyde crosslink after washing; high values mean tight binding
# Conditions in all cases: protein: recombinant; tags: N-terminal GST; dsDNA, one strand shown
# [1] = target: T1, GABPA (Homo sapiens, UniProt Q06546 1-454)
# T1 sequence: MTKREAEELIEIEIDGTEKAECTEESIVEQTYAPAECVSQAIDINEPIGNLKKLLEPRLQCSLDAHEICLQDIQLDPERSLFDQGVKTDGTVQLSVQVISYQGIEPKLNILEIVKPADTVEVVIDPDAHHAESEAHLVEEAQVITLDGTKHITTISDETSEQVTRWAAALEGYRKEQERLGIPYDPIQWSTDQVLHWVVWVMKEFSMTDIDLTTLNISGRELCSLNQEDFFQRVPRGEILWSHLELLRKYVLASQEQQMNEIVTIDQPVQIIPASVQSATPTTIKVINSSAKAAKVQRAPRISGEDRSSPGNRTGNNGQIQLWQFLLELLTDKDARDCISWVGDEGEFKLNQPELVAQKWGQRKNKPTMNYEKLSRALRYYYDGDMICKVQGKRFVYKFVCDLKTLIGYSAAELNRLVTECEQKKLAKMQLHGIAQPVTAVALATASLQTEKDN
# Summary of the method: (§1)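 Human transcription factors were made in yeast as GST fusions, captured on glutathione beads and barcoded with DNA. With a tag-only sample included, the pool was incubated with 200 nmole of a random double-stranded 16-mer DNA library in Tris/NaCl/DTT/glycerol buffer at room temperature for 30 min, then crosslinked with 0.1% formaldehyde after washing, ligated by proximity, amplified and sequenced. For binding signal, each hexamer's read frequency for a factor is divided by its frequency for the tag-only sample.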
# [2] = target: ELF1 (Homo sapiens, UniProt P32519 1-619)
# Sequence of ELF1 (P32519 whole entry): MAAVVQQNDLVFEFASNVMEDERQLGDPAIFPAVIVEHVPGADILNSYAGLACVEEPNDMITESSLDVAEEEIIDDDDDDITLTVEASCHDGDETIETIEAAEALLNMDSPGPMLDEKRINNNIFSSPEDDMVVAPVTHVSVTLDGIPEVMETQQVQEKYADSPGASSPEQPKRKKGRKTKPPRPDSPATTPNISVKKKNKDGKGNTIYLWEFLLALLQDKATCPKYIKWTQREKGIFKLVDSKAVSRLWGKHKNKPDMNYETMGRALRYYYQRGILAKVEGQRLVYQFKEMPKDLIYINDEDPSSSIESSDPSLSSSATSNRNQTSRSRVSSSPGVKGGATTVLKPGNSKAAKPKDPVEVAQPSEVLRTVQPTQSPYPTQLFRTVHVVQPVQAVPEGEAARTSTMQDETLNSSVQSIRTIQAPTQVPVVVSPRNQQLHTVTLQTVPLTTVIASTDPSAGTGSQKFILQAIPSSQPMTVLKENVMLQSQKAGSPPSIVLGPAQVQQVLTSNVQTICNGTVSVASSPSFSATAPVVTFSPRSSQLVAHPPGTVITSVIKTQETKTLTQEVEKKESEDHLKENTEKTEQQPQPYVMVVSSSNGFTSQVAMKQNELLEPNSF
# Summary of the method: as §1
# [3] = target: SPI1 (Homo sapiens, UniProt P17947 1-270)
# Summary of the method: as §1
# [4] = target: ELF4 (Homo sapiens, UniProt Q99607 1-663)
# Sequence of ELF4 (Q99607 whole entry): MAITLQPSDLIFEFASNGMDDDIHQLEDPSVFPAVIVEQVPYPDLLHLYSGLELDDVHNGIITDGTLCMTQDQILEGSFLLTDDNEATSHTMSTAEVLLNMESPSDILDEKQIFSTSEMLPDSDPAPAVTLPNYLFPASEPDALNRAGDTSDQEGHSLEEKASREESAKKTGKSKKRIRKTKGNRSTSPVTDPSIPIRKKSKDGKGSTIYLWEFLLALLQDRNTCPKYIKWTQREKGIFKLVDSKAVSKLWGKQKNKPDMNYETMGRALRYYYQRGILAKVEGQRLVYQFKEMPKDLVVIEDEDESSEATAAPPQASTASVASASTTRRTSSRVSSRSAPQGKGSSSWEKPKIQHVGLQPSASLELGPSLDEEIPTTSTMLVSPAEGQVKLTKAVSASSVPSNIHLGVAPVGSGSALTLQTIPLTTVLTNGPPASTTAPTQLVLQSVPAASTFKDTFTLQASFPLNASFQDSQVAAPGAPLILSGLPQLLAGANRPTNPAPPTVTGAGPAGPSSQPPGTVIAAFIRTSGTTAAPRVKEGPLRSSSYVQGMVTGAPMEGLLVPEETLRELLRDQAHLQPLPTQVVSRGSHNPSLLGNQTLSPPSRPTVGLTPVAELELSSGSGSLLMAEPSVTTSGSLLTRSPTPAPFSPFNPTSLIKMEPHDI
# Summary of the method: as §1
# [5] = target: T2, ELK4 (Homo sapiens, UniProt P28324-2 1-405)
# T2 sequence: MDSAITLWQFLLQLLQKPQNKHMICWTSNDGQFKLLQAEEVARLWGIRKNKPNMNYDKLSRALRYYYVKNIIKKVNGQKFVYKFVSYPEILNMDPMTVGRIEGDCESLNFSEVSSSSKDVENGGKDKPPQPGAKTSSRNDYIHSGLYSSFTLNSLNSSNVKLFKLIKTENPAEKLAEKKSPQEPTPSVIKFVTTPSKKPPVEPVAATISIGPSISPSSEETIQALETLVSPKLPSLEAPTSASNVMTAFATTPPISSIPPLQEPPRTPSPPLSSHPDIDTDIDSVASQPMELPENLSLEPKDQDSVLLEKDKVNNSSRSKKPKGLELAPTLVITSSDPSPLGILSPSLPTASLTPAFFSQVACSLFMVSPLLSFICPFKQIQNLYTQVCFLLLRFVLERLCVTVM
# Summary of the method: as §1
# [6] = target: T3, ETV2 (Homo sapiens, UniProt O00321 1-342)
# T3 sequence: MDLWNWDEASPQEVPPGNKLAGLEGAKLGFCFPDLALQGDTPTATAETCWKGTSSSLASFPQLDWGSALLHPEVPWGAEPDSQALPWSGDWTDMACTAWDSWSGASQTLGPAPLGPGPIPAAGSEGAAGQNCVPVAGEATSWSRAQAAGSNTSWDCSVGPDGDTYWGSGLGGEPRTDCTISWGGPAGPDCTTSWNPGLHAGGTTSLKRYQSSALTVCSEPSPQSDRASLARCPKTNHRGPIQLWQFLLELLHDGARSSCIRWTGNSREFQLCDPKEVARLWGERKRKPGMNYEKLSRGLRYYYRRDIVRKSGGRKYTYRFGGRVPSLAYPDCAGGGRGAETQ
# Summary of the method: as §1
# [7] = target: T4, SPDEF (Homo sapiens, UniProt O95238 1-335)
# T4 sequence: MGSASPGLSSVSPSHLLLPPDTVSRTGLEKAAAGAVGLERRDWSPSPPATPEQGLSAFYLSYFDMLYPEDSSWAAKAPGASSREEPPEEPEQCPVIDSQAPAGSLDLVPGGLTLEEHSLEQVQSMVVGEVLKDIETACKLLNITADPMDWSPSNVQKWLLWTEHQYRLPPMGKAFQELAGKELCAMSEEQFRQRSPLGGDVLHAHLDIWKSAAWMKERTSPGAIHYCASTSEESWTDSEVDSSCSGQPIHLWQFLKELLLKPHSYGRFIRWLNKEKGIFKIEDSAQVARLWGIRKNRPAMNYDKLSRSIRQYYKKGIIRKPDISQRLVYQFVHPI
# Summary of the method: as §1
# [8] = target: T5, ETV7 (Homo sapiens, UniProt Q9Y603 1-341)
# T5 sequence: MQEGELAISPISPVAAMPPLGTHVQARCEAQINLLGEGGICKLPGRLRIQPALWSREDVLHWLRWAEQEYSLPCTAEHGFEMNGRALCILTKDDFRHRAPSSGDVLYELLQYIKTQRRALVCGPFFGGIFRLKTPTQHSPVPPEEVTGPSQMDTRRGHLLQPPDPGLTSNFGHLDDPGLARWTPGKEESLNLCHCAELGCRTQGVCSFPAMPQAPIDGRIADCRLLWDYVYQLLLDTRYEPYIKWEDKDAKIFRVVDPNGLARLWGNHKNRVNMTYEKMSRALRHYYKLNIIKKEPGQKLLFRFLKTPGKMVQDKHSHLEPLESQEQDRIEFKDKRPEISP
# Summary of the method: as §1
# [9] = target: T6, ETV3 (Homo sapiens, UniProt P41162-2 1-143)
# T6 sequence: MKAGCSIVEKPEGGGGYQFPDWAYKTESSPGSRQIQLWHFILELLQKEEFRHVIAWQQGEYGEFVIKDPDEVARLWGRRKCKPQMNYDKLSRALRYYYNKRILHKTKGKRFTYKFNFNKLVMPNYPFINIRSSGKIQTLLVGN
# Summary of the method: as §1
# [10] = target: T7, ELK3 (Homo sapiens, UniProt P41970 1-407)
# T7 sequence: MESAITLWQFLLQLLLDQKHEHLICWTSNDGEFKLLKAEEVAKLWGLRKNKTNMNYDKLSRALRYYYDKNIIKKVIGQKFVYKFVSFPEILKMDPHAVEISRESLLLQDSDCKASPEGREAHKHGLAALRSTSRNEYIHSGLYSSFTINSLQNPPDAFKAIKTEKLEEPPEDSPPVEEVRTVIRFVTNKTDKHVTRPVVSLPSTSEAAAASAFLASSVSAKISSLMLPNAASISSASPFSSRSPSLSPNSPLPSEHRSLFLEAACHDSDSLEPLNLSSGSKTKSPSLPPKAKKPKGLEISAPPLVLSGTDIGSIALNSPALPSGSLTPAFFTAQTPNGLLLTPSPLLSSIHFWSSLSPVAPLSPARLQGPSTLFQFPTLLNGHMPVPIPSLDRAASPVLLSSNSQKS
# Summary of the method: as §1
# [11] = target: T8, ERF (Homo sapiens, UniProt P50548 1-548)
# T8 sequence: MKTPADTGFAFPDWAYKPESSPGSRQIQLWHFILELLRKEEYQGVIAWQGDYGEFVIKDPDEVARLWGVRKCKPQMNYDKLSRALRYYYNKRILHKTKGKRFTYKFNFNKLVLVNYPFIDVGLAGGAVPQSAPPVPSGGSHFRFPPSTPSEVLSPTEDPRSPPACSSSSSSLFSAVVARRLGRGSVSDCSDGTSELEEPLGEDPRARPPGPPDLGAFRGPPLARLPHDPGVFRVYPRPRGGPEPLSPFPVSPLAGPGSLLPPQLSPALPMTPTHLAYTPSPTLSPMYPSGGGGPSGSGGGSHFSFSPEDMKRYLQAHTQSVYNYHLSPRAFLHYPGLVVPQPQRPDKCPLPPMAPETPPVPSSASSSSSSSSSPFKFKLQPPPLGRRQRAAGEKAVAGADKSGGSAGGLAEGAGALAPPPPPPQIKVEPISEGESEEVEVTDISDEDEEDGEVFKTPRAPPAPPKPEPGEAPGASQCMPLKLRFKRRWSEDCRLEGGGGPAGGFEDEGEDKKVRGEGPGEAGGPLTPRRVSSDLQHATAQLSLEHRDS
# Summary of the method: as §1
sequence,measurement,setting,value
ATAGAC,binding signal,[1],"1.04 fold enrichment (6-mer frequency, TF over GST control)"
same,binding signal,[2],"1.03 fold enrichment (6-mer frequency, TF over GST control)"
same,binding signal,[3],"1.02 fold enrichment (6-mer frequency, TF over GST control)"
same,binding signal,[4],"1.01 fold enrichment (6-mer frequency, TF over GST control)"
same,binding signal,[5],"1.02 fold enrichment (6-mer frequency, TF over GST control)"
same,binding signal,[6],"1.08 fold enrichment (6-mer frequency, TF over GST control)"
same,binding signal,[7],"1.01 fold enrichment (6-mer frequency, TF over GST control)"
same,binding signal,[8],"1.1 fold enrichment (6-mer frequency, TF over GST control)"
same,binding signal,[9],"1.02 fold enrichment (6-mer frequency, TF over GST control)"
GTTGAA,binding signal,[5],"1.01 fold enrichment (6-mer frequency, TF over GST control)"
CGCACC,binding signal,[1],"1.03 fold enrichment (6-mer frequency, TF over GST control)"
same,binding signal,[2],"1.03 fold enrichment (6-mer frequency, TF over GST control)"
same,binding signal,[10],"1.05 fold enrichment (6-mer frequency, TF over GST control)"
same,binding signal,[4],"1.03 fold enrichment (6-mer frequency, TF over GST control)"
same,binding signal,[5],"1.13 fold enrichment (6-mer frequency, TF over GST control)"
same,binding signal,[6],"1.1 fold enrichment (6-mer frequency, TF over GST control)"
same,binding signal,[11],"1.01 fold enrichment (6-mer frequency, TF over GST control)"
GTGGTC,binding signal,[5],"1.06 fold enrichment (6-mer frequency, TF over GST control)"
